Reference: PubChem BioAssay (Tox21)
Several values for one entry are separate records, joined by “and”; a condition that tells them apart may be missing. Equal entries are not always repeated. Records with an inconclusive call do not appear. Activity calls are given as the source filed them. Unless noted, the call rests on the fitted dose curve; in most records, active means well fitted curve in the direction sought with a large enough effect in the repeat runs; inconclusive means weak or mixed curves; inactive means no such curve, though single readings can be large; an effect the other way counts as inactive or inconclusive.

What was measured:
[1] = qHTS assay to identify small molecule agonists of the peroxisome proliferator-activated receptor delta (PPARd) signaling pathway - cell viability counter screen (AID 743211); conditions: PPARd-bla HEK293H viability, CellTiter-Glo luminescence, 17 h; series mostly up to 62.6 µM; further: nearly all actives have a fitted effect of over 55% in size; further: potency means the concentration at half of the fitted maximal effect
Outline: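 qHTS cell viability: PPARd-bla HEK293H; 17 h cpd, 37C; CellTiter-Glo, luminescence at 30 min RT.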

[2] = qHTS assay to identify small molecule antagonists of the peroxisome proliferator-activated receptor delta (PPARd) signaling pathway - cell viability counter screen (AID 743213); conditions: PPARd-bla HEK293H viability, CellTiter-Glo luminescence, 17 h; series mostly up to 62 µM; further: nearly all actives have a fitted effect of over 50% in size; further: potency means the concentration at half of the fitted maximal effect
Outline: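 Luminescence from CellTiter-Glo, added after the bla read and incubated 30 min at room temperature, gives viability of HEK293H PPARd-bla cells exposed to compounds for 17 h at 37 C with 300 nM L165041.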

[3] = biological target: Peroxisome proliferator-activated receptor delta (Homo sapiens) (UniProt Q03181); assay: qHTS assay to identify small molecule antagonists of the peroxisome proliferator-activated receptor delta (PPARd) signaling pathway (AID 743215; active means well fitted inhibition curve with a large enough effect in the signal ratio in the repeat runs, not every such curve was filed as active; the % refers to the signal ratio;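 further: cells stimulated with agonist L165041 at 300 nM final during compound exposure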; further: potency means the concentration at half of the fitted maximal effect); conditions: HEK293H PPARd-UAS-bla, beta-lactamase FRET ratio, antagonist, 17 h; series mostly up to 62 µM
Outline: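 HEK293H UAS-bla, PPARd; agonist L165041 300 nM final with cpd in DMSO; 37 C 17 h; FRET substrate, RT 2 h; fluorescence intensity.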

[4] = qHTS assay to identify small molecule agonists of the farnesoid-X-receptor (FXR) signaling pathway - cell viability counter screen (AID 743218); conditions: FXR-bla HEK293T viability, CellTiter-Glo luminescence, 16 h; series mostly up to 62.6 µM; further: nearly all actives have a fitted effect of over 45% in size; further: potency means the concentration at half of the fitted maximal effect
Outline: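 Parallel cytotoxicity test: compound-treated (16 h, 37 C) HEK 293T FXR-bla reporter cells were lysed with CellTiter-Glo and luminescence recorded.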

[5] = qHTS assay to identify small molecule antagonists of the farnesoid-X-receptor (FXR) signaling pathway - cell viability counter screen (AID 743221; active means well fitted cell-killing curve with a large enough effect in the repeat runs, not every such curve was filed as active; further: nearly all actives have a fitted effect of over 50% in size; further: potency means the concentration at half of the fitted maximal effect); conditions: FXR-bla HEK293T viability, CellTiter-Glo luminescence, 16 h; series mostly up to 62.6 µM
Outline: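 After a 5 h settling period, FXR-bla HEK 293T cells receive compound and chenodeoxycholic acid (50 uM final) and incubate 16 h at 37 C; CellTiter-Glo luminescence, read after 30 min at room temperature, reports cell viability.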

[6] = biological target: Vitamin D3 receptor (Homo sapiens) (UniProt P11473); assay: qHTS assay to identify small molecule agonists of the vitamin D receptor (VDR) signaling pathway (AID 743222; calls by dose curve); conditions: HEK293T VDR-UAS-bla, beta-lactamase FRET ratio, 16 h; series mostly up to 63.5 µM
Outline: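 In VDR-bla cells, compound-induced beta-lactamase expression is quantified by FRET substrate fluorescence. Treatment lasts 16 h at 37C; substrate develops 2 h at room temperature.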

[7] = biological target: Bile acid receptor (Homo sapiens) (UniProt Q96RI1); assay: qHTS assay to identify small molecule antagonists of the farnesoid-X-receptor (FXR) signaling pathway (AID 743217; active means well fitted inhibition curve with a large enough effect in the signal ratio in the repeat runs, not every such curve was filed as active; the % refers to the signal ratio); conditions: HEK293T FXR-UAS-bla, beta-lactamase ratio, CDCA-stimulated, 16 h; series mostly up to 62.6 µM
Outline: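 GeneBLAzer FXR-UAS-bla HEK 293T, CDCA-stimulated (50 uM final). Compound treatment 16 h, 37 °C. Detection: beta-lactamase cleavage of B/G FRET substrate, fluorescence.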

[8] = biological target: Bile acid receptor (Homo sapiens) (UniProt Q96RI1); assay: qHTS assay to identify small molecule agonists of the farnesoid-X-receptor (FXR) signaling pathway (AID 743220; active means well fitted activation curve with a large enough effect in the signal ratio in the repeat runs, not every such curve was filed as active; the % refers to the signal ratio); conditions: HEK293T FXR-UAS-bla, beta-lactamase FRET ratio, 16 h; series mostly up to 62.6 µM
Outline: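 Beta-lactamase reporter under UAS control in GeneBLAzer FXR HEK 293T cells (5000/well) measured with LiveBLAzer FRET substrate after 2 h at room temperature. Compound exposure lasted 16 h at 37C.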

[9] = biological target: Vitamin D3 receptor (Homo sapiens) (UniProt P11473); assay: qHTS assay to identify small molecule antagonists of the vitamin D receptor (VDR) signaling pathway (AID 743223; active means well fitted inhibition curve with a large enough effect in the signal ratio in the repeat runs, not every such curve was filed as active; the % refers to the signal ratio); conditions: VDR-UAS-bla HEK293T, beta-lactamase FRET ratio, 16 h; series mostly up to 61 µM
Outline: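 Reporter line VDR-bla; stimulus 1alpha,25-(OH)2 vitamin D3, 3 nM final; compound co-addition, 16 h 37C/5% CO2; LiveBLAzer B/G substrate 2 h RT; fluorescence intensity.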

Measured: Potency

Sequence of Peroxisome proliferator-activated receptor delta (Homo sapiens) (Q03181 whole entry, looked up): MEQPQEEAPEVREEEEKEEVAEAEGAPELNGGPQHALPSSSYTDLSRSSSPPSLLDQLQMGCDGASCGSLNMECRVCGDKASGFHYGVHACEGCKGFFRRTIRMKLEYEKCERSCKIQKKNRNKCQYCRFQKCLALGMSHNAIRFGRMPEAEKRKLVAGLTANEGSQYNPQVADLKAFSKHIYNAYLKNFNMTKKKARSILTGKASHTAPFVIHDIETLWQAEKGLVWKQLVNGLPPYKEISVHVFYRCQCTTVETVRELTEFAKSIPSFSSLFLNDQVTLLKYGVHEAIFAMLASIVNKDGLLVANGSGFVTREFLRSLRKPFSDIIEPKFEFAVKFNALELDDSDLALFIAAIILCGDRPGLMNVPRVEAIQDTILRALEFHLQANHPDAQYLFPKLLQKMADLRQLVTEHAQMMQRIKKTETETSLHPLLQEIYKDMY
Sequence of Bile acid receptor (Homo sapiens) (Q96RI1 whole entry, looked up): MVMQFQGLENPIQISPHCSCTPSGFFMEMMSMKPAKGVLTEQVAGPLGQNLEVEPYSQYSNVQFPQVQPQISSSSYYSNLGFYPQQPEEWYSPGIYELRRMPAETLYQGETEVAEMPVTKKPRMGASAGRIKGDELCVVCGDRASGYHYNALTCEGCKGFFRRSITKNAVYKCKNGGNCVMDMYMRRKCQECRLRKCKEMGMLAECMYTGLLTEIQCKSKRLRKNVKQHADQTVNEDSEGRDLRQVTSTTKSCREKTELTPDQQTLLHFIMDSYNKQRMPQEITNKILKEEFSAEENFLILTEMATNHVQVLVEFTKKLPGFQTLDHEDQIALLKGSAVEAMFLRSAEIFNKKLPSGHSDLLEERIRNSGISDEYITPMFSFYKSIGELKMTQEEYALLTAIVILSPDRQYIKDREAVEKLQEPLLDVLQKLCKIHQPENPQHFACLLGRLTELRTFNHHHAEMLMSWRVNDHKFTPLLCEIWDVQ
Sequence of Vitamin D3 receptor (Homo sapiens) (P11473 whole entry, looked up): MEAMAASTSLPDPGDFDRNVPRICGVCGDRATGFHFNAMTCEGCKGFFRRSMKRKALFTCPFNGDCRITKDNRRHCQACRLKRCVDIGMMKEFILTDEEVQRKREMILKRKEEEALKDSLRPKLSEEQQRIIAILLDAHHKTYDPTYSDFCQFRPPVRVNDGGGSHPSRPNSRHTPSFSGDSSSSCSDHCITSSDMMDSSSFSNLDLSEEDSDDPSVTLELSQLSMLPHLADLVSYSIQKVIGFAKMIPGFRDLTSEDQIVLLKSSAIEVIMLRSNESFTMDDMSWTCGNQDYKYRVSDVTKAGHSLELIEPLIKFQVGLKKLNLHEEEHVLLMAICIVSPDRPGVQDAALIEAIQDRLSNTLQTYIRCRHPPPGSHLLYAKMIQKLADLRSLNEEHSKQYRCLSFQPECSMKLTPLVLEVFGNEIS

CC(C)C(Nc1ccc(C(F)(F)F)cc1Cl)C(=O)OC(C#N)c1cccc(Oc2ccccc2)c1 (stereo not drawn)
not listed: [7] | [8] | [9]
inactive: all other assays above

CC(Cc1ccc2c(c1)OCO2)NO (stereo not drawn)
inactive: all assays above

O=C(Cl)c1ccccc1F
inactive: all assays above

CN=C=O
inactive: [1] | [2] | [3] | [4] | [5]

O=[N+]([O-])c1ccc(CCl)cc1
inactive: [1] | [2] | [3] | [5] | [9]

Cc1cnc2c(C(=O)O)c(Cl)ccc2c1
not listed: [3] | [6] | [9]
inactive: all other assays above

CC(C)N(C(=O)SC/C(Cl)=C/Cl)C(C)C
inactive: all assays above

CCN1CCC2(CC1)COc1cc3c(cc12)N(C(=O)c1ccc(-c2ccc(-c4nnc(C)o4)cc2C)cc1)CC3
active: [1] 9.01 µM | [2] 6.38 µM | [3] 18 µM | [4] 14.3 µM | [5] 45.2 µM

CO/N=C(\C(=O)OC)c1ccccc1CO/N=C(\C)c1cccc(C(F)(F)F)c1
active: [1] 21.9 µM | [2] 21.9 µM | [3] 4.9 µM
inactive: [6]

C=CCOC(=O)c1ccccc1N
inactive: [1] | [2] | [3] | [4] | [5]

N#CCCl
not listed: [3]
inactive: all other assays above

CC[N+]1(CC)CCC(OC(=O)C(O)(c2ccccc2)c2ccccc2)C1 (stereo not drawn)
not listed: [3] | [6]
inactive: all other assays above

C=CC(=O)[O][Sn]([CH2]CCC)([CH2]CCC)[CH2]CCC
active: [1] 1.95 µM | [2] 3.47 µM | [3] 0.776 µM | [4] 1.1 µM | [5] 3.89 µM
inactive: [6]

O=[N+]([O-])c1ccc(Cl)c(Cl)c1Cl
not listed: [7] | [8] | [9]
inactive: all other assays above

CCC1COC(Cn2cncn2)(c2ccc(Cl)cc2Cl)O1 (stereo not drawn)
not listed: [7] | [8]
inactive: all other assays above

CC(C)=CC1C(C(=O)OC(C#N)c2cccc(Oc3ccccc3)c2)C1(C)C (stereo not drawn)
not listed: [6] | [9]
inactive: all other assays above

ClCBr
not listed: [9]
inactive: all other assays above

ClC1(Cl)C2(Cl)C3(Cl)C4(Cl)C(Cl)(Cl)C5(Cl)C3(Cl)C1(Cl)C5(Cl)C24Cl (stereo not drawn)
not listed: [4] | [7]
inactive: all other assays above

CC(C)Br
not listed: [3]
inactive: all other assays above

COP(=S)(NC(C)C)Oc1ccc(C)cc1[N+](=O)[O-] (stereo not drawn)
inactive: all assays above

CC1(C)C(C=C(Cl)Cl)C1C(=O)OC(C#N)c1ccc(F)c(Oc2ccccc2)c1 (stereo not drawn)
inactive: [1] | [2] | [3] | [5] | [6]

Oc1cccc(Cl)c1Cl
inactive: [1] | [2] | [3] | [4] | [5]

C=CC(=C)C
inactive: all assays above

CCNS(=O)(=O)C(F)(F)C(F)(F)C(F)(F)C(F)(F)C(F)(F)C(F)(F)C(F)(F)C(F)(F)F
inactive: all assays above

Clc1ccc(C2(Cn3cncn3)OCCO2)c(Cl)c1
inactive: [1] | [2] | [3] | [4] | [5]

CCn1cc[n+](C)c1 (tested in a mixture with another compound)
inactive: [1] | [2] | [4]

COCCC#N
not listed: [7] | [8]
inactive: all other assays above

CC(C)=CCN1CC[C@@]2(C)c3cc(O)ccc3C[C@@H]1[C@@H]2C
inactive: [1] | [2] | [3] | [5] | [9]

Oc1ccc(Cl)c(Cl)c1
not listed: [7] | [8] | [9]
inactive: all other assays above

CC(=O)[O][Pb]([c]1ccccc1)([c]1ccccc1)[c]1ccccc1
active: [1] 1.23 µM | [2] 1.23 µM | [4] 0.549 µM | [5] 1.1 µM

[Cl-].[Cl-].[Sn+2]
inactive: [1] | [2] | [4] | [5]

CN(C)C(=S)SSC(=S)N(C)C
inactive: [6]
active: [1] 76.5 nM and 38.9 nM and 188 nM | [2] 108 nM and 30.9 nM and 298 nM | [4] 121 nM and 30.9 nM and 841 nM | [5] 121 nM and 43.6 nM and 237 nM
